Compounds with a hit are over-represented: about 3% of the library has one in this group of screens.
ClpP mod: qHTS Assay for Activators of ClpP; AID 651965, 2013; purified B. subtilis ClpP, FRET peptide cleavage, 20 min; 340,000 tested, 1.9% active; ATP-dependent Clp protease proteolytic subunit (Bacillus subtilis (strain 168)), P80244; Potency, µM (series often up to 57.5 µM), inactives show top-dose activity change, negative = active; active means well fitted falling curve with a large enough effect; inconclusive means small, poorly fitted or top-dose-only effect; inactive means no such curve, though single readings can be large or run the other way; further: potency means the concentration at half of the fitted maximal effect; the source files actives as falling curves though it sought activators and does not explain the sign; nearly all actives have a fitted effect of over 65% in size
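Buffer: 100 mM Tris/HCl pH8, 100 mM KCl, 0.05% low protease BSA, 2.5% glycerol, 0.01% Tween-20. ClpP 10 microg/mL final; 20 min RT; delta FRET normalized to ADEP and DMSO controls.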
Chronic BCR inh: chronic active BCR signaling inhibition | ABC-DLBCL IkBa-CBG/CBR reporter, luminescence ratio, 4 h | Potency, µM (titrated, usually from 46.1 µM), without a hit: at the top dose activity change, negative = inhibition, usual class: inhibitors | 340,000 tested, 0.05% active | AID 493014; active means well fitted inhibition curve with a large enough effect in the signal ratio, with a control signal flat, not every such curve was filed as active; inconclusive means small, poorly fitted or top-dose-only effect, or effect the other way, or a change in a side signal; the % refers to the signal ratio;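 further: potency means the concentration at half of the fitted maximal effect; plate controls were basal doxycycline-induced cells for no effect and cells given 10 µM MG132 for full effect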
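Doxycycline induced both beetle luciferases in TMD8 lymphoma cells; IKK-driven degradation limits the IkappaBalpha-fused green signal, while red luminescence normalises for cell number and nonspecific effects. Compounds tested up to 46 uM, 4 hrs.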
hERG WT inh: KCNH2 (human, wildtype) channel inhibition; Q12809; U2OS, BacMam KCNH2, thallium flux FluxOr; hits give low values; activity change, % at 1.84 µM; 340,000 tested, 0.37% active; AID 720551;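 active means maximum activity change below -70%; inconclusive means maximum activity change between -70% and -50%; inactive means maximum activity change above -50%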; further: on the % scale 0 is the no-effect control and ±100 the full control effect
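U2OS cells were transduced with wild-type KCNH2 virus (2.03 x 10^8 / mL) for 4 h at room temperature, then cultured overnight at 37 C. Thallium flux was read with FluxOr dye. Rate constants were normalized to DMSO controls.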
ALOX12 inh: inhibitors of human 12S-lipoxygenase ALOX12. 580,000 tested, 1.1% active. Potency, µM (titrated, usually from 108 µM), for inactives: at the top dose activity change, negative = inhibition, most hits filed as inhibitors. purified 12hLO, xylenol orange hydroperoxide absorbance; active means well fitted inhibition curve with a large enough effect; inconclusive means small, poorly fitted or top-dose-only effect, or another doubt; inactive means no such curve, though single readings can be large or run the other way; further: potency means the concentration at half of the fitted maximal effect; on the % scale 0 is the no-effect control and ±100 the full control effect
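Hydroperoxide product was detected by ferrous iron/xylenol orange as the 573 to 405 nm absorbance ratio. Arachidonic acid at 40 uM (final) was turned over for 30 min at room temperature by 150 nM human 12hLO, pH 7.0 Hepes buffer, after 15 min compound preincubation.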
LDHA block: inhibitors of human lactate dehydrogenase A | purified LDHA, NADH/diaphorase-resazurin fluorescence; hits give low values | activity change, % (values are at about 110 or 230 µM) | 480,000 tested, 0.15% active; in the data active means activity change below about -30%; inconclusive means mostly about -25% to -30%;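 further: plate controls were DMSO wells for no effect and wells without enzyme for full effect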
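Enzyme activity of human lactate dehydrogenase 5 (2 nM; 0.06 mM NADH, 0.2 mM pyruvate, 5 min, RT) is measured via a resazurin/diaphorase fluorescence readout of residual NADH.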
KCNH2 3.1 block: blocks the human KCNH2 3.1 channel isoform; U2OS KCNH2 3.1, thallium flux FluxOr; hits give low values; 340,000 tested, 0.95% active; activity change, % (tested at about 1.8 µM);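 active means maximum activity change below -70%; inconclusive means maximum activity change from -70% to -50%; inactive means maximum activity change above -50%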;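 further: thallium influx rate constant from kinetic fluorescence after stimulation buffer; on the % scale 0 is the no-effect control and ±100 the full control effect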
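Channel expression came from 3.1 mutant virus (1.77 x 10^8 /mL) applied to suspended U2OS cells for 4 h. Flux was tracked with FluxOr dye plus Red40 quencher, and kinetic rate constants normalized to controls.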
Active calls of the source: *; i = inactive; ? = inconclusive; / = not tested or not shown; ! = not confirmed by another sample.

SMILES | ClpP mod | Chronic BCR inh | hERG WT inh | ALOX12 inh | LDHA block | KCNH2 3.1 block
COc1cccc(NC(=O)CN(C)C(C)C(=O)Nc2cc([N+](=O)[O-])ccc2Cl)c1 (stereo not given) | 32µM* | ? | 1 | -5% | -5 | 4
Cc1oc(-c2cccc(Cl)c2)nc1CS(=O)(=O)CC(=O)NC(C)c1ccccc1 (stereo not given) | / | / | / | -52% | -1 | /
O=C(NC(=S)NCc1ccc2c(c1)OCO2)c1ccccc1 | -2% | -1% | -1 | 16µM* | -10 | -5
COC(=O)c1sccc1NC(=O)CC1(C(=O)O)CCCCCC1 | / | / | / | -6% | 4 | /
O=C(O)CCc1ccc(-c2cccs2)n1CC1CCCO1 (stereo not given) | 25µM* | 1% | 31 | -28% | -15 | 9
Cc1ccc(C(CNC(=O)COc2cc(C)cc(C)c2)N2CCCCC2)cc1 (stereo not given) | / | / | / | ? | 4 | /
O=[N+]([O-])c1cccc(CN2CCN(Cc3ccco3)CC2)c1 | -2% | 0% | -1 | 0% | -43* | -1
COc1ccccc1N(C)S(=O)(=O)c1ccc(Cl)c(C(=O)NC2=NCCS2)c1 | / | 5% | 1 | 2% | -7 | -76*
Cc1nn(C)c(C)c1-c1c(C#N)c(N)nc2c1CCCCCC2 | 1.3µM* | -3% | 42 | 4% | -4 | -12
CCCN(CCC)CC(O)CN(c1ccccc1)S(=O)(=O)c1ccc(C)cc1 (stereo not given) | -2% | -14% | -96* | -6% | -14 | -81*
Cc1nnc(N=c2ssnc2Cl)o1 | -2% | -6% | 2 | 3.2µM* | -1 | -21
COC(=O)c1cc(NC(=O)CSC2=NCCS2)cc(C(=O)OC)c1 | 25µM* | ? | 0 | 26% | -4 | 10
Cc1cc(C)cc(N2C(=O)N(c3ccccc3C)C3CS(=O)(=O)CC32)c1 (stereo not given) | 1% | -11% | 6 | 19% | -4 | -17
NC(=O)c1cccn1Cc1cccc(Cl)c1 | -3% | ? | 11 | 1% | -1 | -3
CCCOc1cccc(-c2nn(-c3ccccc3)cc2/C=C(\C#N)C(=O)NCCCn2ccnc2)c1 | -1% | -16% | -187* | -6% | 0 | 0
CC1CCC(NC(=O)CSc2nc3cc([N+](=O)[O-])ccc3o2)CC1 (stereo not given) | / | / | / | ? | 7 | /
CC1(Br)C(Sc2ccccc2[N+](=O)[O-])=Nc2ccccc21 (stereo not given) | -2% | / | / | 7.9µM* | 4 | /
CCN1CCN(Cc2nc3c(c(=O)n(C)c(=O)n3C)n2Cc2ccc(F)cc2)CC1 | / | / | / | -28% | 5 | /
Nc1ccc2nc(-c3cccs3)[nH]c2c1 | 10µM* | ? | 4 | 18% | 9 | -1
Cc1ccccc1NC1=NS(=O)(=O)c2ccccc21 | -2% | 3% | -285* | 1% | -2 | 1
Cc1ccc(CSc2nc3cccnc3n2Cc2ccc(C(=O)NCc3ccco3)cc2)cc1 | ? | / | / | 0% | -3 | /
COc1cccc(NC(=O)Cn2c(=O)n(-c3ccc(Cl)cc3)c(=O)c3sc4ccccc4c32)c1 | 32µM* | / | / | ? | -10 | /
COC(=O)COc1ccc(/C=N/NC(=O)CN(c2ccccc2OC)S(=O)(=O)c2ccccc2)cc1 | / | -7% | -21 | 7% | -1 | -89*
Cc1ccc(-c2cc3ccccc3[nH]2)cc1 | / | / | / | ? | 1 | /
Cc1c(C(=O)NCc2ccccc2F)oc2ccccc12 | 0% | ? | 19 | 7% | 0 | 14
SMILES | ClpP mod | Chronic BCR inh | hERG WT inh | ALOX12 inh | LDHA block | KCNH2 3.1 block
COc1ccc(S(=O)(=O)N2CCC(N3CCCC3)CC2)cc1 | -1% | ? | 16 | ? | -16 | 7
N#Cc1ccc2sn(-c3ccccc3)c(=O)c2c1 | -1% | / | -5 | 0.35µM* | -11 | -6
O=C(NCc1nnc2ccc(-c3ccc(Cl)cc3)nn12)c1cccc(Br)c1 | / | / | / | 1% | / | /
O=C(Nc1ccc2oc(-c3ccc(Br)cc3)nc2c1)c1ccc2c(c1)OCO2 | / | / | / | -28% | -1 | /
CN(C)CCNc1ncnc2sc(-c3ccccc3)cc12 | 1% | ? | -3 | i | 0 | 0
Cc1ccc(C(=O)N2CCC3(CC2)NC(=O)N(c2ccccc2)N3)cc1 | / | / | / | 1.3µM* | / | /
COc1cccc2c(=O)c(C(=O)NCCc3ccccc3)c[nH]c12 | 4% | / | -6 | -11% | 3 | -34
NS(=O)(=O)c1ccc(NC(=O)CCN(Cc2cccs2)C2CC2)cc1 | / | / | / | 17% | -1 | /
O=c1ccc2cc3c4c(c2o1)CCCN4CCC3 | 4% | -1% | -1 | -2% | -1 | 8
COc1ccc(C2N(S(=O)(=O)c3ccc(C)cc3)CCN2S(=O)(=O)c2ccc(C)cc2)cc1 | -1% | 15% | -6 | -1% | 0 | -72*
CC(=O)Nc1ccc(S(=O)(=O)NNc2cccc(C)c2)cc1 | / | -10% | 1 | 2µM* | 34 | -3
COc1cccc(CNC(=O)NNc2nc(C)cc(=O)[nH]2)c1 | / | / | / | -2% | 1 | /
CN1CCC(N2CCN(C3CN(Cc4cn(Cc5cccc(C(F)(F)F)c5)nn4)S(=O)(=O)C3)CC2)CC1 (stereo not given) | -5% | / | / | 5.6µM* | 4 | /
CS(=O)(=O)c1ccccc1NC(=O)COc1ccccc1C(N)=O | / | / | / | ? | -6 | /
Cc1ccc(S(=O)(=O)n2cccc2/C=C/[N+](=O)[O-])cc1 | 1% | / | 5 | 35µM* | 4 | 7
Cc1ccnc(NC(=O)c2ccc(NS(=O)(=O)/C=C/c3ccccc3)cc2)c1 | 28µM* | 7% | -4 | 6% | -5 | 6
CC(C)CC(NC(=O)OC(C)(C)C)c1cn([C@@H](CCCCNC(=O)OC(C)(C)C)C(=O)N2CCN(C(=O)OC(C)(C)C)CC2)nn1 (stereo not given in full) | 1% | -26% | -2 | 0% | -11 | 0
O=C1NC[C@H](Cc2ccccc2)N(CC2CCN(CCc3ccc(-c4ccccc4)cc3)CC2)C1=O | 0% | / | -43 | -19% | -2 | -93*
Cc1ccsc1C(=O)OCC(=O)Nc1ccc(Cl)c(C(F)(F)F)c1 | / | / | / | ? | 9 | /
CCN(CC)C(CNC(=O)/C=C/c1cccs1)c1ccccc1 (stereo not given) | / | / | / | ? | 3 | /
CC(C)(C)NS(=O)(=O)c1ccc(NC(=O)C2c3ccccc3Oc3ccccc32)cc1 | / | / | / | 18% | 2 | /
O=C(Nc1cccc2cccnc12)c1cccc(C(=O)Nc2cccc3cccnc23)c1 | / | / | / | 2% | 12 | /
CC(C)(C)c1nc(C(C)(C)NC(=O)C2Cc3ccccc3O2)no1 (stereo not given) | / | / | / | ? | -1 | /
c1ccc(C[C@H]2CN=C(Nc3ccccc3)N2CC2CCC2)cc1 | -1% | -11% | -7 | 5% | -3 | -14

Compound activity as filed in PubChem BioAssay.
